Laboratory results published in PubChem BioAssay (Tox21).
Several values for one entry are separate records, joined by “and”; a condition that tells them apart may be missing. Equal values may be shown once. Records with an inconclusive call do not appear. The source holds several records for some structures; these can differ, active in one and inactive in another. Activity calls are given as the source filed them. Unless noted, the call rests on the fitted dose curve; in most records, active means well fitted curve in the direction sought with a large enough effect in the repeat runs; inconclusive means weak or mixed curves; inactive means no such curve, though single readings can be large; an effect the other way counts as inactive or inconclusive.

How the values were obtained:
[1] = qHTS assay to identify small molecule antagonists of the peroxisome proliferator-activated receptor delta (PPARd) signaling pathway - cell viability counter screen (AID 743213); further: nearly all actives have a fitted effect of over 50% in size; further: potency means the concentration at half of the fitted maximal effect
Method in brief: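 Luminescence from CellTiter-Glo, added after the bla read and incubated 30 min at room temperature, gives viability of HEK293H PPARd-bla cells exposed to compounds for 17 h at 37 C with 300 nM L165041.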

[2] = target: Peroxisome proliferator-activated receptor delta (Homo sapiens) (UniProt Q03181); test: qHTS assay to identify small molecule antagonists of the peroxisome proliferator-activated receptor delta (PPARd) signaling pathway (AID 743215; active means well fitted inhibition curve with a large enough effect in the signal ratio in the repeat runs, not every such curve was filed as active; the % refers to the signal ratio;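 further: cells stimulated with agonist L165041 at 300 nM final during compound exposure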; further: potency means the concentration at half of the fitted maximal effect)
Method in brief: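 Plated HEK293H PPARd-bla cells rested 5 h at 37 C and 5% CO2. Compound, then agonist L165041 at 300 nM final, was added; 17 h at 37 C followed. Substrate loading, 2 h room temperature, fluorescence measured.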

[3] = qHTS assay to identify small molecule agonists of the farnesoid-X-receptor (FXR) signaling pathway - cell viability counter screen (AID 743218); further: nearly all actives have a fitted effect of over 45% in size; further: potency means the concentration at half of the fitted maximal effect
Method in brief: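 Viability of FXR-bla HEK 293T cells is measured by ATP-based CellTiter-Glo luminescence following 16 h compound treatment at 37 C and a prior 2 h room-temperature beta-lactamase substrate step.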

[4] = target: Bile acid receptor (Homo sapiens) (UniProt Q96RI1); test: qHTS assay to identify small molecule agonists of the farnesoid-X-receptor (FXR) signaling pathway (AID 743220; active means well fitted activation curve with a large enough effect in the signal ratio in the repeat runs, not every such curve was filed as active; the % refers to the signal ratio; further: on the % scale 0 is the no-effect control and ±100 the full control effect)
Method in brief: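 FXR-UAS-bla HEK 293T cells carrying a UAS-driven beta-lactamase reporter were plated for 5 h at 37C/5% CO2, then exposed to DMSO-dissolved Tox21 10K compounds for 16 h at 37C. A LiveBLAzer B/G FRET substrate was loaded for 2 h at room temperature before fluorescence reading.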

[5] = qHTS assay to identify small molecule antagonists of the farnesoid-X-receptor (FXR) signaling pathway - cell viability counter screen (AID 743221; active means well fitted cell-killing curve with a large enough effect in the repeat runs, not every such curve was filed as active; further: nearly all actives have a fitted effect of over 50% in size; further: potency means the concentration at half of the fitted maximal effect)
Method in brief: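 Cytotoxicity is taken from ATP luminescence (CellTiter-Glo, 30 min, room temperature) in FXR-bla HEK 293T cells previously incubated 16 h at 37 C with compound and chenodeoxycholic acid at 50 uM final.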

[6] = qHTS assay to identify small molecule agonists of the vitamin D receptor (VDR) signaling pathway - cell viability counter screen (AID 743224); further: nearly all actives have a fitted effect of over 50% in size; further: potency means the concentration at half of the fitted maximal effect
Method in brief: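 Compounds were pin-transferred onto VDR-bla cells plated 4 h earlier; following 16 h incubation at 37C, cell viability was quantified by CellTiter-Glo luminescence after 30 min at room temperature.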

[7] = qHTS assay to identify small molecule antagonists of the vitamin D receptor (VDR) signaling pathway - cell viability counter screen (AID 743225); further: nearly all actives have a fitted effect of over 50% in size; further: potency means the concentration at half of the fitted maximal effect
Method in brief: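 Same-well multiplex: following 16 h treatment of HEK 293T cells carrying a UAS-driven beta-lactamase reporter with compound and agonist (3 nM final), and a 2 h FRET substrate step, CellTiter-Glo was added and luminescence read after 30 min.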

[8] = qHTS assay to identify small molecule agonists of the endoplasmic reticulum stress response signaling pathway - cell viability counter screen (AID 1159517; calls by dose curve; further: nearly all actives have a fitted effect of over 50% in size; further: potency means the concentration at half of the fitted maximal effect)
Method in brief: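 In parallel with the ESRE reporter read, cytotoxicity was scored by CellTiter-Glo luminescence (30 min, room temperature) on HeLa ESRE-bla cells dosed for 5 hr.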

[9] = qHTS assay to identify small molecule antagonists of the retinoid-related orphan receptor gamma (ROR-gamma) signaling pathway - cell viability counter screen (AID 1159520); further: nearly all actives have a fitted effect of over 50% in size; further: potency means the concentration at half of the fitted maximal effect
Method in brief: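 Tet-on ROR gamma CHO cells were given compounds for 2 hr, then doxycycline hyclate at 1 uM final, and incubated 16 hr at 37 C. Viability was measured as ATP content by CellTiter-Glo luminescence.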

[10] = qHTS assay to identify small molecule agonists of the AP-1 signaling pathway (AID 1159526; calls by dose curve; further: on the % scale 0 is the no-effect control and ±100 the full control effect)
[11] = target: Vitamin D3 receptor (Homo sapiens) (UniProt P11473); test: qHTS assay to identify small molecule agonists of the vitamin D receptor (VDR) signaling pathway (AID 743222; calls by dose curve; further: on the % scale 0 is the no-effect control and ±100 the full control effect)
Method in brief: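 Fluorescence from cleaved LiveBLAzer B/G FRET substrate served as readout. VDR-bla cells had been treated 16 h at 37C with test compounds in DMSO, following a 4 h settling period, and substrate was loaded for 2 h at RT.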

[12] = target: Nuclear receptor ROR-gamma (Homo sapiens) (UniProt P51449); test: qHTS assay to identify small molecule antagonists of the retinoid-related orphan receptor gamma (ROR-gamma) signaling pathway (AID 1159521; further: nearly all actives have a fitted effect of over 50% in size; further: potency means the concentration at half of the fitted maximal effect)
Method in brief: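 Inducible-expression reporter assay: doxycycline (1 uM final) switched on RORγ in CHO cells bearing a ROR response element-luciferase construct, with test compounds present from 2 h beforehand. Decreased luminescence after 16 h defined antagonist activity.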

[13] = qHTS assay to identify small molecule agonists of the AP-1 signaling pathway - cell viability counter screen (AID 1159525; calls by dose curve; further: nearly all actives have a fitted effect of over 55% in size; further: potency means the concentration at half of the fitted maximal effect)
Method in brief: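 Same-well cytotoxicity counter screen of the Tox21 10K library in ME-180 cells. The readout is ATP-dependent luminescence after 5 h compound treatment. Data are normalised to DMSO and tetra n-octyl ammonium bromide controls.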

[14] = target: Retinoic acid receptor RXR-alpha (Homo sapiens) (UniProt P19793); test: qHTS assay to identify small molecule agonists of the RXR signaling pathway (AID 1159527; calls by dose curve; further: on the % scale 0 is the no-effect control and ±100 the full control effect; nearly all actives have a fitted effect of over 35% in size)
Method in brief: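 Compounds in DMSO were added to RXR-alpha-UAS-bla HEK 293T cells kept in 2% charcoal-stripped serum, and incubated 16 hr at 37 C with 5% CO2. Reporter signal came from a 2 hr B/G FRET substrate step.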

[15] = qHTS assay to identify small molecule agonists of the peroxisome proliferator-activated receptor delta (PPARd) signaling pathway - cell viability counter screen (AID 743211); further: nearly all actives have a fitted effect of over 55% in size; further: potency means the concentration at half of the fitted maximal effect
Method in brief: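 Tox21 library compounds, delivered in DMSO, were incubated 17 h with PPARd-bla HEK293H cells; cytotoxicity was taken from CellTiter-Glo luminescence read 30 min after reagent addition.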

[16] = target: Peroxisome proliferator-activated receptor delta (Homo sapiens) (UniProt Q03181); test: qHTS assay to identify small molecule agonists of the peroxisome proliferator-activated receptor delta (PPARd) signaling pathway (AID 743212; calls by dose curve; further: on the % scale 0 is the no-effect control and ±100 the full control effect)
Method in brief: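 Tox21 library screened in GeneBLAzer PPARd UAS-bla HEK293H cells. After compound treatment at 37 C, a FRET-based beta-lactamase substrate was applied for 2 h and fluorescence recorded.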

[17] = target: Vitamin D3 receptor (Homo sapiens) (UniProt P11473); test: qHTS assay to identify small molecule antagonists of the vitamin D receptor (VDR) signaling pathway (AID 743223; active means well fitted inhibition curve with a large enough effect in the signal ratio in the repeat runs, not every such curve was filed as active; the % refers to the signal ratio; further: on the % scale 0 is the no-effect control and ±100 the full control effect)
Method in brief: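 Quantitative HTS in VDR-bla reporter cells stimulated with 1alpha,25-dihydroxyvitamin D3, 3 nM final. Compound exposure 16 h, 37C, 5% CO2. Read-out: beta-lactamase FRET substrate fluorescence, 2 h RT.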

Retinoic acid receptor RXR-alpha (Homo sapiens), sequence (P19793 whole entry, looked up): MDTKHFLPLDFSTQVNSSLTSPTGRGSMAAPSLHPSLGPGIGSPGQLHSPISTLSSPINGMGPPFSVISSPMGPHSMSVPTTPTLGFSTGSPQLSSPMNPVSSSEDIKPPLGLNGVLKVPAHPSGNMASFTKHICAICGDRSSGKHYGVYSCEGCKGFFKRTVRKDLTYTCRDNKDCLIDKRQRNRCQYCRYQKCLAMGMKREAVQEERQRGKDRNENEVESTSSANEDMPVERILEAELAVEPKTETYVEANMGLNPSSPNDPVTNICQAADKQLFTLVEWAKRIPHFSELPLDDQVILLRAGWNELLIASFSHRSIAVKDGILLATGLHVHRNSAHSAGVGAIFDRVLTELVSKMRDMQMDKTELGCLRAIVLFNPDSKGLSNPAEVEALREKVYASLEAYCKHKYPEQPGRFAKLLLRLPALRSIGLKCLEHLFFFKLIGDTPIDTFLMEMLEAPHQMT
Vitamin D3 receptor (Homo sapiens), sequence (P11473 whole entry, looked up): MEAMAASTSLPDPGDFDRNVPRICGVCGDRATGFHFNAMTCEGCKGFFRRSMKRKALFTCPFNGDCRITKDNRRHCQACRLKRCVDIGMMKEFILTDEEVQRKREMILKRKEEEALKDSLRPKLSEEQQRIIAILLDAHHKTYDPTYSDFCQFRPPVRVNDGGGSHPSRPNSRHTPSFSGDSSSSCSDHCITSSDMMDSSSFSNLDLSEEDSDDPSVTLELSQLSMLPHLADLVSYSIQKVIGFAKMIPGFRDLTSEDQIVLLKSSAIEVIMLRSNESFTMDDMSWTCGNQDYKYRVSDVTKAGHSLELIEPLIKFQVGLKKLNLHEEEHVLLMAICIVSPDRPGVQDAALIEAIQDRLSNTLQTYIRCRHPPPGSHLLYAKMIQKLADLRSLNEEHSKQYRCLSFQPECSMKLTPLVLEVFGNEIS
Peroxisome proliferator-activated receptor delta (Homo sapiens), sequence (Q03181 whole entry, looked up): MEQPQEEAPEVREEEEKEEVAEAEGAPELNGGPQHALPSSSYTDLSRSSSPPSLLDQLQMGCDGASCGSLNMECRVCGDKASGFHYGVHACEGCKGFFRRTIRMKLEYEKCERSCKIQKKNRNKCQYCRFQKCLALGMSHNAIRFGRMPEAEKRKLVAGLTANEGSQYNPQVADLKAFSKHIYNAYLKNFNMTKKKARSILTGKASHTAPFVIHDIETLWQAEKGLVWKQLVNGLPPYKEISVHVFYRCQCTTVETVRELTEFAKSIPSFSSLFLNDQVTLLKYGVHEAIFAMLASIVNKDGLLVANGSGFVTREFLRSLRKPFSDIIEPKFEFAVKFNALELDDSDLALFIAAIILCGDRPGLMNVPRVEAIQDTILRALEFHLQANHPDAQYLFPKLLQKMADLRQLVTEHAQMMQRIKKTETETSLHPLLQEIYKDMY
Bile acid receptor (Homo sapiens), sequence (Q96RI1 whole entry, looked up): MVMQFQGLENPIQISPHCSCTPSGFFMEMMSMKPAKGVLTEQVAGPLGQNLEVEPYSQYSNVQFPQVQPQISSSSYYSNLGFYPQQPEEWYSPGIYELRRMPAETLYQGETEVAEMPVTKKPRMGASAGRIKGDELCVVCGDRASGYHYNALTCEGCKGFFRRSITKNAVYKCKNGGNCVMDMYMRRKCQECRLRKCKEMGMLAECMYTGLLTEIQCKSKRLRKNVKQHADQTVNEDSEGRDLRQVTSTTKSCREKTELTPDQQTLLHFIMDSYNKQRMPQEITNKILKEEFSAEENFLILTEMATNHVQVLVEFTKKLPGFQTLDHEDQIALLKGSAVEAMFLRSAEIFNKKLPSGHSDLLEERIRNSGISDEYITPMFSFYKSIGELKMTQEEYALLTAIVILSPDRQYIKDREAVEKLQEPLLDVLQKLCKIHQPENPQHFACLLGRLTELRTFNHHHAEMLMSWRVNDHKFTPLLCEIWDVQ

CC(=O)/C=C/c1ccc2c(c1)OCO2
active: Potency [2] 43.9 µM
inactive: Potency [1] | Potency [3] | outcome [4] | Potency [5] | Potency [6] | Potency [7] | Potency [8] | Potency [9] | Potency [10]

CSCCCN=C=S
inactive: Potency [1] | Potency [5] | Potency [11] | Potency [7] | Potency [12] | Potency [13] | Potency [10] | outcome [14]
active: Potency [8] 19.5 µM

Brc1c(Br)c(Br)c(Oc2c(Br)c(Br)c(Br)c(Br)c2Br)c(Br)c1Br
inactive: activity, negative = cytotoxicity [9] -0.215% [at 19 µM] | activity change, negative = inhibition [12] 5.56% [at 19 µM] | viability change, negative = cytotoxic [13] 2.51% [at 15.8 µM] | activation [10] 8.87% [at 15.8 µM] | activation [14] 5.85% [at 15.8 µM]

CC[C@H]1C[C@@H]2C[C@H]3c4[nH]c5ccc(OC)cc5c4CCN(C2)[C@@H]13
active: Potency [15] 60.1 µM
inactive: Potency [3] | Potency [5] | Potency [7] | Potency [8] | Potency [9] | Potency [12]

C=CC(=O)N(C)C
inactive: Potency [9] | Potency [12] | Potency [13] | Potency [10] | outcome [14]

CC(C)Oc1cccc(NC(=O)c2ccccc2C(F)(F)F)c1
inactive: Potency [5] | Potency [11] | Potency [6] | Potency [8] | Potency [9] | Potency [13] | Potency [10]

CC(C)CBr
inactive: Potency [9] | Potency [12] | Potency [13] | Potency [10] | outcome [14]

CC(C)(c1ccc(O)c(-c2ccccc2)c1)c1ccc(O)c(-c2ccccc2)c1
active: Potency [9] 43.3 µM | Potency [12] 21.7 µM

N#Cc1c(-c2ccc(Cl)cc2)[nH]c(C(F)(F)F)c1Br
active: Potency [9] 0.611 µM | Potency [12] 0.137 µM
inactive: Potency [13]

COc1ccc([N+](=O)[O-])cc1O
inactive: Potency [9] | Potency [12] | Potency [13] | Potency [10] | outcome [14]

CC(=O)c1ccc(-c2ccccc2)cc1
inactive: Potency [9] | Potency [12] | Potency [13] | Potency [10] | outcome [14]

CCOC(=O)c1ccccc1S(=O)(=O)NC(=O)Nc1nc(Cl)cc(OC)n1
inactive: Potency [9] | Potency [12] | Potency [13] | Potency [10] | outcome [14]

c1cc[c]([Sb]([c]2ccccc2)[c]2ccccc2)cc1
inactive: Potency [9]
active: Potency [12] 61.1 µM

CC(=O)OC1(c2ccccc2)CCN(CCc2ccccc2)CC1
inactive: Potency [16] | Potency [1] | Potency [2] | Potency [3] | Potency [5] | Potency [6] | Potency [7] | Potency [8] | Potency [9] | Potency [13] | outcome [14]

Clc1ccc(Oc2ccccc2)cc1
inactive: Potency [9] | Potency [12] | Potency [13] | Potency [10] | outcome [14]

ClC(Cl)=C(c1ccc(Cl)cc1)c1ccc(Cl)cc1
inactive: Potency [16] | Potency [1] | Potency [2] | outcome [4] | Potency [5] | Potency [17] | Potency [7] | Potency [9]
active: Potency [15] 24.5 µM | Potency [3] 38.9 µM | Potency [8] 54.9 µM | Potency [12] 62.6 µM
inactive and 38.9 µM (active): Potency [6]

[Cl][Sn]([c]1ccccc1)([c]1ccccc1)[c]1ccccc1
active: Potency [9] 0.411 µM | Potency [12] 0.082 µM | Potency [13] 10.4 µM

Cc1cc(C(C)(C)c2cc(C)c(O)c(C)c2)cc(C)c1O
active: Potency [15] 47.4 µM | Potency [1] 42.2 µM | Potency [3] 47.4 µM | Potency [8] 59.6 µM
inactive: Potency [16] | outcome [4]

COC[C@H](C)N(C(=O)CCl)c1c(C)csc1C
inactive: Potency [9] | Potency [12] | Potency [13] | Potency [10] | outcome [14]

COP(N)(=S)OC
inactive: Potency [9] | Potency [12] | Potency [13] | Potency [10] | outcome [14]

Oc1ccc(I)cc1
inactive: Potency [9] | Potency [12] | Potency [13] | Potency [10] | outcome [14]

CC(Cl)CN(C)C (configuration not stated)
inactive: Potency [9] | Potency [12] | Potency [13]

O=C(Cl)c1ccc(Cl)cc1
inactive: Potency [9] | Potency [12] | Potency [13] | Potency [10] | outcome [14]

Cn1cc(C2=C(c3cn(C4CCN(Cc5ccccn5)CC4)c4ccccc34)C(=O)NC2=O)c2ccccc21
active: Potency [3] 16.8 µM
inactive: Potency [15] | Potency [1] | Potency [2] | outcome [4] | Potency [5] | Potency [17] | Potency [6] | Potency [7] | Potency [8] | Potency [9]

Oc1ccc(C(c2ccc(O)cc2)(C(F)(F)F)C(F)(F)F)cc1
inactive: Potency [16] | Potency [1] | Potency [2] | Potency [3] | Potency [5] | Potency [11] | Potency [17] | outcome [14]
inactive and 38.9 µM (active): Potency [7]
active: Potency [8] 49 µM
inactive and 54.9 µM (active): Potency [15] | Potency [6]

COC(=O)N(C(=O)N1COC2(C(=O)OC)Cc3cc(Cl)ccc3C2=N1)c1ccc(OC(F)(F)F)cc1 (configuration not stated)
inactive: Potency [9] | Potency [13]
active: Potency [12] 23.7 µM

CN(CCCC(=O)c1cccnc1)N=O
inactive: Potency [9] | Potency [12] | Potency [13] | Potency [10] | outcome [14]

C=CC(=O)OCC(COC(=O)C=C)(COC(=O)C=C)COC(=O)C=C
active: Potency [15] 6.92 µM | Potency [1] 12.3 µM | Potency [3] 7.76 µM | Potency [5] 21.9 µM | Potency [6] 7.76 µM | Potency [7] 6.92 µM | Potency [8] 12.3 µM

C[CH2][Hg][N]1C(=O)C2C(C1=O)C1(Cl)C(Cl)=C(Cl)C2(Cl)C1(Cl)Cl (configuration not stated)
active: Potency [9] 3.66 µM | Potency [12] 2.31 µM | Potency [13] 6.57 µM
